Records with an inconclusive call do not appear. Values without a mark were called inactive. Calls of active or inactive are those of the source. Calls come from the whole dose curve; as a rule, active = well fitted curve in the direction sought with a large enough effect; inconclusive = small, poorly fitted or top-dose-only effect, or another doubt; inactive = no such curve, though single readings can be large; an effect the other way counts as inactive or inconclusive.
Assays:
[1] = Viability qHTS for spleen associated tyrosine kinase inhibitor (SYKi) drug resistant MV4-11 cells (AID 1963824); settings: SYKi-resistant MV4-11 viability, CellTiter-Glo, 72 h; series mostly up to 45 µM; note: nearly all actives have a fitted effect of over 35% in size; note: potency is the fitted concentration of half-maximal effect
In short: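 SYK inhibitor-resistant MV4-11 AML cells, 500 per well, added to predispensed compounds and incubated 72 hr at 37 C, 5% CO2. Viability measured by CellTiter-Glo luminescence after 10 min at room temperature.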

[2] = Cellular viability qHTS for adrenocortical cancer (ACC) cell line SW-13 (AID 1963989); settings: SW-13 ACC cells viability, CellTiter-Glo, 48 h; activity (max response): active compounds read low;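 note: cells grown in serum-free medium with ITS supplement; % is set by controls: 0 for no effect and ±100 for the full control effect; nearly all actives have a fitted effect of over 65% in size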
In short: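 Here, serum-free SW-13 cultures were dosed up to 46 uM. Following 48 h, ATP-dependent luminescence (CellTiter-Glo) reported viable cells, and logistic modeling produced IC50 values.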

NS(=O)(=O)c1cc2c(cc1Cl)CN(C1CCCCC1)C2=O
Potency [1]: inactive | activity (max response) [2]: 0.796%

CCC(=O)O[C@H]1[C@H](O[C@@H]2[C@@H](C)[C@H](O[C@H]3C[C@@](C)(OC)[C@@H](O)[C@H](C)O3)[C@@H](C)C(=O)O[C@H](CC)[C@@](C)(O)[C@H](O)[C@@H](C)C(=O)[C@H](C)C[C@@]2(C)O)O[C@H](C)C[C@@H]1N(C)C
Potency [1]: inactive | activity (max response) [2]: 0.809%

Cc1cc(Oc2ccc3nc(COc4ccc(CC5SC(=O)NC5=O)cc4)n(C)c3c2)cc(C)c1N (stereo not drawn)
Potency [1]: 16.6 µM (active) | activity (max response) [2]: -6.08%

CCN(CC)CCSC(=O)C(c1ccccc1)c1ccccc1
Potency [1]: inactive | activity (max response) [2]: -19.1%

CO[C@H]1/C=C/O[C@@]2(C)Oc3c(C)c(O)c4c(O)c(c(/C=N/N5CCN(C)CC5)c(O)c4c3C2=O)NC(=O)/C(C)=C\C=C\[C@H](C)[C@H](O)[C@@H](C)[C@@H](O)[C@@H](C)[C@H](OC(C)=O)[C@@H]1C
Potency [1]: 18.6 µM (active) | activity (max response) [2]: -27.5%

CC(C)C(=O)Nc1cccc(C2CN3CCSC3=N2)c1 (stereo not drawn)
Potency [1]: inactive | activity (max response) [2]: -3.96%

NS(=O)(=O)c1ccc(N2CCCCS2(=O)=O)cc1
Potency [1]: inactive | activity (max response) [2]: 16.4%

Cc1cc(-c2cnn3c(NCC4CC(C)(O)C4)cc(Oc4cccnc4)nc23)ccc1C(=O)NC1CC1 (stereo not drawn)
Potency [1]: 0.118 µM (active) | activity (max response) [2]: -6.44%

COc1cc(S(C)(=O)=O)ccc1Nc1nc2ccc(-c3ccc(NC(=O)[C@H](C)c4ccc(F)cc4)cc3)cn2n1
Potency [1]: 0.468 µM (active) | activity (max response) [2]: -19.6%
